Measured values published in ChEMBL document CHEMBL1961873, “Compounds: GSK PKIS; Assays: Nanosyn kinase panel” (2012).

Legend:
[1] = biological target: T1, Inhibitor of nuclear factor kappa-B kinase subunit epsilon (Homo sapiens) (UniProt Q14164); conditions: at 1 µM;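 further: reported values are averaged percent inhibition figures against human IKKε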
T1 sequence (whole entry): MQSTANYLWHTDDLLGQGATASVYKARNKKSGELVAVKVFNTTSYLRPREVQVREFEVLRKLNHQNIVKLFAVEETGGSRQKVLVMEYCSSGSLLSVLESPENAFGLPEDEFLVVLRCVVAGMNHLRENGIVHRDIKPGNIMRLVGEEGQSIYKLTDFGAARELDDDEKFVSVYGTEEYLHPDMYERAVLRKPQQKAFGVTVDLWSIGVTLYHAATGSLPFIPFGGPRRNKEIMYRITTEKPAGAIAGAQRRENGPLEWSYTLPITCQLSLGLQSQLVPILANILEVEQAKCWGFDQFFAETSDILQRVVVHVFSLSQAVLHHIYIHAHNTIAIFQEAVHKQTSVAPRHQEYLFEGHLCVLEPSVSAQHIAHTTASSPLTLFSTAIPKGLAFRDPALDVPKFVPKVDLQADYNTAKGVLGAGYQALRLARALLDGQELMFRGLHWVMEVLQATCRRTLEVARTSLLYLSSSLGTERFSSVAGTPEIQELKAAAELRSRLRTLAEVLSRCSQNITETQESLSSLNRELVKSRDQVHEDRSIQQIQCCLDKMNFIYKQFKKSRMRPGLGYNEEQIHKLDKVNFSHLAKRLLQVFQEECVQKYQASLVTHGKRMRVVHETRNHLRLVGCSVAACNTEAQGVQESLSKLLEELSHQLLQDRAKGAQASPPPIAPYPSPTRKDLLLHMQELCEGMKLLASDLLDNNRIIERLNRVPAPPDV

[2] = biological target: T2, Serine/threonine-protein kinase Nek1 (Homo sapiens) (UniProt Q96PY6); conditions: at 0.1 µM
T2 sequence (whole entry): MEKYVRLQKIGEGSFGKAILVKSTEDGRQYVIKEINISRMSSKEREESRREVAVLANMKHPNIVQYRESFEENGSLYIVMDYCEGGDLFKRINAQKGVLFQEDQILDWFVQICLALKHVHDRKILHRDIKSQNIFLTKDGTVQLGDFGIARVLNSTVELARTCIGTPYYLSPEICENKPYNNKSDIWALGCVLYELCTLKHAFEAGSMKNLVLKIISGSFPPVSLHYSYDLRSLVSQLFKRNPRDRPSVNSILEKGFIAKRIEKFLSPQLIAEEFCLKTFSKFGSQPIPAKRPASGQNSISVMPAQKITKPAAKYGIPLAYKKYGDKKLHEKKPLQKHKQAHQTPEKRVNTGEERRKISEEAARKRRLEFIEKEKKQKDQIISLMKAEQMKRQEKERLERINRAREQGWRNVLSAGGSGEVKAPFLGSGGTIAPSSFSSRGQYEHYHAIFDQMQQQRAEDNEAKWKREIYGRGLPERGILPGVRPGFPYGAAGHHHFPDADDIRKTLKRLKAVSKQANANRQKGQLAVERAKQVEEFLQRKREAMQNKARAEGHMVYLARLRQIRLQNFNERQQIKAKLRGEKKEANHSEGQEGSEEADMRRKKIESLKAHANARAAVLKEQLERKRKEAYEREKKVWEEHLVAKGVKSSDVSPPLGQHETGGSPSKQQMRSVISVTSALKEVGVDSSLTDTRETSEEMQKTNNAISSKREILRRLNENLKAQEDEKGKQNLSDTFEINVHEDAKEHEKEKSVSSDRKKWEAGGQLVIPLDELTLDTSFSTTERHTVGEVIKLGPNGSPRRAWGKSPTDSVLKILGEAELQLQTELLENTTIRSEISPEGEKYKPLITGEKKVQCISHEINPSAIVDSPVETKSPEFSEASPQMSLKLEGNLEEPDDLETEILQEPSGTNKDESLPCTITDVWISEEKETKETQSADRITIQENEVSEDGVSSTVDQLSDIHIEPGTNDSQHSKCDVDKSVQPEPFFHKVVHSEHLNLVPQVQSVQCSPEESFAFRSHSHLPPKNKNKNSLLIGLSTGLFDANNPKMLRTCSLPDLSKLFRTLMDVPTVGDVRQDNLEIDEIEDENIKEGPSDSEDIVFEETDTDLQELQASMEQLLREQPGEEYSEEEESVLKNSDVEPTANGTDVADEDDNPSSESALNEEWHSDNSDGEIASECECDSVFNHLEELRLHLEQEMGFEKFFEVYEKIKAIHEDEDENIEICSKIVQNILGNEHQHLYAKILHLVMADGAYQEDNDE

[3] = biological target: T2, Serine/threonine-protein kinase Nek1 (Homo sapiens); conditions: at 1 µM
[4] = biological target: T3, Serine/threonine-protein kinase Nek2 (Homo sapiens) (UniProt P51955); conditions: at 0.1 µM
T3 sequence (whole entry): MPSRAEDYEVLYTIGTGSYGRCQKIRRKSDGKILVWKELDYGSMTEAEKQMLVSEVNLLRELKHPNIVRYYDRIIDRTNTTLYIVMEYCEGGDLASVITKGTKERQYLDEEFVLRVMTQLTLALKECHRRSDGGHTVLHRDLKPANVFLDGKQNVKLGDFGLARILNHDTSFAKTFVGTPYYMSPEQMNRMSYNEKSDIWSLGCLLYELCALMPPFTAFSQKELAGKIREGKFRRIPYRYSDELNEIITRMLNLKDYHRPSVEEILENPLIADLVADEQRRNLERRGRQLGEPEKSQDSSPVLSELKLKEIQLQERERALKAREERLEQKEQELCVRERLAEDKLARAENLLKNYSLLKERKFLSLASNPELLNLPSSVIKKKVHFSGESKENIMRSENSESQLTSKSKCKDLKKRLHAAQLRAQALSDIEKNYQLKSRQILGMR

[5] = biological target: T3, Serine/threonine-protein kinase Nek2 (Homo sapiens); conditions: at 1 µM
[6] = biological target: Serine/threonine-protein kinase Nek6 (Homo sapiens) (UniProt Q9HC98); conditions: at 0.1 µM
[7] = biological target: Serine/threonine-protein kinase Nek6 (Homo sapiens) (UniProt Q9HC98); conditions: at 1 µM
[8] = biological target: Serine/threonine-protein kinase Nek7 (Homo sapiens) (UniProt Q8TDX7); conditions: at 0.1 µM
[9] = biological target: Serine/threonine-protein kinase Nek7 (Homo sapiens) (UniProt Q8TDX7); conditions: at 1 µM
[10] = biological target: T4, Serine/threonine-protein kinase Nek9 (Homo sapiens) (UniProt Q8TD19); conditions: at 0.1 µM
T4 sequence (whole entry): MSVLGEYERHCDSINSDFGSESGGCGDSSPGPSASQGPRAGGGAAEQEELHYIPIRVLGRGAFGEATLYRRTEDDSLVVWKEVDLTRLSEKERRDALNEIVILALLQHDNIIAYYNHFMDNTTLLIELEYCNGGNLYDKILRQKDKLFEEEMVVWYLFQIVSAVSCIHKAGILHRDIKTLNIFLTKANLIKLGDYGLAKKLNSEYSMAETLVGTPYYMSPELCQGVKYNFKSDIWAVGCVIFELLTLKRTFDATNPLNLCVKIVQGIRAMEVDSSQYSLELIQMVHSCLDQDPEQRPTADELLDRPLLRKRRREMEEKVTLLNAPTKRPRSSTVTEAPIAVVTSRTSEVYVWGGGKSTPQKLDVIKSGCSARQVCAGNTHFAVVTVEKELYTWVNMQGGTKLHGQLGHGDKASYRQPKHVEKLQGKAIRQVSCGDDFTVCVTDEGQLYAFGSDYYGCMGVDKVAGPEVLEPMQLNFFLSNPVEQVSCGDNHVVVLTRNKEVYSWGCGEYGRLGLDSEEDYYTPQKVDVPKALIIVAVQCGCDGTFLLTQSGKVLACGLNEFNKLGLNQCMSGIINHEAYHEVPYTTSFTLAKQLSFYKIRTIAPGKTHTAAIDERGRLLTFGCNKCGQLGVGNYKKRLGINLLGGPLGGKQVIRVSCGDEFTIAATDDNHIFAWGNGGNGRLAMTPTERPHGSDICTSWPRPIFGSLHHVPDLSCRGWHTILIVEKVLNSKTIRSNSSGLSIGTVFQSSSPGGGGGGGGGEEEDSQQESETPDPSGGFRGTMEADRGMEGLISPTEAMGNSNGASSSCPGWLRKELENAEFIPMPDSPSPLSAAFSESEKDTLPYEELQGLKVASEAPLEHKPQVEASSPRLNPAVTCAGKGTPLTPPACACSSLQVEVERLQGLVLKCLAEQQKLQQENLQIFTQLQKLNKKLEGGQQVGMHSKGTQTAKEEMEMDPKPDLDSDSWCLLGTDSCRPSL

[11] = biological target: T4, Serine/threonine-protein kinase Nek9 (Homo sapiens); conditions: at 1 µM
[12] = biological target: Serine/threonine-protein kinase PLK1 (Homo sapiens) (UniProt P53350); conditions: at 0.1 µM
[13] = biological target: Serine/threonine-protein kinase PLK1 (Homo sapiens) (UniProt P53350); conditions: at 1 µM
[14] = biological target: T5, Dual specificity protein kinase TTK (Homo sapiens) (UniProt P33981); conditions: at 0.1 µM
T5 sequence (whole entry): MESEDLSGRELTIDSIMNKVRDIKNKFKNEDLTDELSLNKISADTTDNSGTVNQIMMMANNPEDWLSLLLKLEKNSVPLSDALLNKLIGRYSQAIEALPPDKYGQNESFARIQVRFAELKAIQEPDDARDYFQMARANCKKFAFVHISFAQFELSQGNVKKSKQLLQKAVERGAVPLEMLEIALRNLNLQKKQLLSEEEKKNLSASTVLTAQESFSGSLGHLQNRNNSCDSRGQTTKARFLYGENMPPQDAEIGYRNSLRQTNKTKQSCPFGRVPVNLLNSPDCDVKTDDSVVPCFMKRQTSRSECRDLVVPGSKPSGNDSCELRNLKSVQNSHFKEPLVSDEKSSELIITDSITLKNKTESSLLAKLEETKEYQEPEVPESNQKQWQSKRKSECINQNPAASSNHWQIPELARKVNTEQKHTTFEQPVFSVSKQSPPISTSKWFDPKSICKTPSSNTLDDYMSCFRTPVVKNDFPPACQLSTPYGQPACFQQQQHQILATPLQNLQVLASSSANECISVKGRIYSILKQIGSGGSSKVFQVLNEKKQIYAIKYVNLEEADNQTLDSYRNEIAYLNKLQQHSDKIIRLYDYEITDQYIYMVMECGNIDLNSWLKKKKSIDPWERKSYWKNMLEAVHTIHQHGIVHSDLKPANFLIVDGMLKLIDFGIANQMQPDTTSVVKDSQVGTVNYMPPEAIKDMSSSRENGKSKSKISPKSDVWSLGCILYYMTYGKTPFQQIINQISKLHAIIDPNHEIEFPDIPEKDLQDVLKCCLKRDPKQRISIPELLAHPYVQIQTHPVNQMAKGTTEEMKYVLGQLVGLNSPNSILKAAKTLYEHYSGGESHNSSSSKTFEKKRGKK

[15] = tested on: T6, Receptor-type tyrosine-protein kinase FLT3 (Homo sapiens), P36888 [D835Y]; conditions: at 1 µM
T6 sequence (whole entry): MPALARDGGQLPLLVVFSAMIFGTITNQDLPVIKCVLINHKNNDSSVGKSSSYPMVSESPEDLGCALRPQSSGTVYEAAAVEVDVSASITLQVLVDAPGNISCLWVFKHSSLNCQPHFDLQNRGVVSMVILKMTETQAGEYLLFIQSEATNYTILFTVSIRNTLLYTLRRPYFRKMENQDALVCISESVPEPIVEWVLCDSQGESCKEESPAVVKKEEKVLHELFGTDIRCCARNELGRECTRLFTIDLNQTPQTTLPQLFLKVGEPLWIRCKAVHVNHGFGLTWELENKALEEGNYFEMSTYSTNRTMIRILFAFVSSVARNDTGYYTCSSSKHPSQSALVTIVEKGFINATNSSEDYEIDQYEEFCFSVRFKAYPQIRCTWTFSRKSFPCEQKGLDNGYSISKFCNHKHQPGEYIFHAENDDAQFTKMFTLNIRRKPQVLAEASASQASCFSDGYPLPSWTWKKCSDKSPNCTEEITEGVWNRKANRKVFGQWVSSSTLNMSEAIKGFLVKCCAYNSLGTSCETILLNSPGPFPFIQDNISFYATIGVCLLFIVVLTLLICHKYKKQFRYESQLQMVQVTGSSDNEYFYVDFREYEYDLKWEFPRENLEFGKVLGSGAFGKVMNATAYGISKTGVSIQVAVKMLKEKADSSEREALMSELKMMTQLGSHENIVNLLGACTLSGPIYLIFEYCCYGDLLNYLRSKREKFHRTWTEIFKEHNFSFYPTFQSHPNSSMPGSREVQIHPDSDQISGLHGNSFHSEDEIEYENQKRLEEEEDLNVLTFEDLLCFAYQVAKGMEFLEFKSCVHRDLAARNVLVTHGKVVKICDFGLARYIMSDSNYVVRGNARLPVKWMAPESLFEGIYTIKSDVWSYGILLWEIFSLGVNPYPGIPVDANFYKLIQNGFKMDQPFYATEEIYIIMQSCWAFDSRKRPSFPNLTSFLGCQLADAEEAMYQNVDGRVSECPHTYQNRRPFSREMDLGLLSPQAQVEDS

[16] = biological target: Vascular endothelial growth factor receptor 3 (Homo sapiens) (UniProt P35916); conditions: at 0.1 µM
[17] = biological target: Vascular endothelial growth factor receptor 3 (Homo sapiens) (UniProt P35916); conditions: at 1 µM
[18] = biological target: Macrophage colony-stimulating factor 1 receptor (Homo sapiens) (UniProt P07333); conditions: at 0.1 µM
[19] = biological target: Macrophage colony-stimulating factor 1 receptor (Homo sapiens) (UniProt P07333); conditions: at 1 µM
[20] = biological target: Tyrosine-protein kinase Fyn (Homo sapiens) (UniProt P06241); conditions: at 0.1 µM
Tyrosine-protein kinase Fyn (Homo sapiens), sequence (P06241 2-537 limits assumed): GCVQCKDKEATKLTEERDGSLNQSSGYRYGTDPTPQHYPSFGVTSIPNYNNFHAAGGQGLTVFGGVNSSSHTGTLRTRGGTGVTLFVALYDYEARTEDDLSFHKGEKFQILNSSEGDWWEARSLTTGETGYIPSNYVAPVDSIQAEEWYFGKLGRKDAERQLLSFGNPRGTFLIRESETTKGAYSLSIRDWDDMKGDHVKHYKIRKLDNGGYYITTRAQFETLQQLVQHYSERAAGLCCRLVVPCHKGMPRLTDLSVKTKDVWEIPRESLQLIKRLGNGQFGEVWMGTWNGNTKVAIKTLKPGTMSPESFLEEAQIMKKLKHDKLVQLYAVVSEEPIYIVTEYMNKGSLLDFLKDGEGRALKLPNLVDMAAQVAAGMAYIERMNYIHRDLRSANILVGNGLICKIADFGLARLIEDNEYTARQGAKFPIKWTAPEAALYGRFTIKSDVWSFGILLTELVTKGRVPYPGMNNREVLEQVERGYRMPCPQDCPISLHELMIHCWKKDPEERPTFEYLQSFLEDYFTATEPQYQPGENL

Serine/threonine-protein kinase Nek6 (Homo sapiens), sequence (Q9HC98 whole entry): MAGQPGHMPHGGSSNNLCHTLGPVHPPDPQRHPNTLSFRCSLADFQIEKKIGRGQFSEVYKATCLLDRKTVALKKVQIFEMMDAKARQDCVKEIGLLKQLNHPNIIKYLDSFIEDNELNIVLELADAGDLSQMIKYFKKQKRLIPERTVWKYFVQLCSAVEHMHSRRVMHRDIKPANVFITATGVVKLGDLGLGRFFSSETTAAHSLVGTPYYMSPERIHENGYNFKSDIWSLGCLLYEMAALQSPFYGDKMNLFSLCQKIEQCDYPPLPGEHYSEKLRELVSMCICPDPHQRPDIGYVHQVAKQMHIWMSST
Serine/threonine-protein kinase PLK1 (Homo sapiens), sequence (P53350 whole entry): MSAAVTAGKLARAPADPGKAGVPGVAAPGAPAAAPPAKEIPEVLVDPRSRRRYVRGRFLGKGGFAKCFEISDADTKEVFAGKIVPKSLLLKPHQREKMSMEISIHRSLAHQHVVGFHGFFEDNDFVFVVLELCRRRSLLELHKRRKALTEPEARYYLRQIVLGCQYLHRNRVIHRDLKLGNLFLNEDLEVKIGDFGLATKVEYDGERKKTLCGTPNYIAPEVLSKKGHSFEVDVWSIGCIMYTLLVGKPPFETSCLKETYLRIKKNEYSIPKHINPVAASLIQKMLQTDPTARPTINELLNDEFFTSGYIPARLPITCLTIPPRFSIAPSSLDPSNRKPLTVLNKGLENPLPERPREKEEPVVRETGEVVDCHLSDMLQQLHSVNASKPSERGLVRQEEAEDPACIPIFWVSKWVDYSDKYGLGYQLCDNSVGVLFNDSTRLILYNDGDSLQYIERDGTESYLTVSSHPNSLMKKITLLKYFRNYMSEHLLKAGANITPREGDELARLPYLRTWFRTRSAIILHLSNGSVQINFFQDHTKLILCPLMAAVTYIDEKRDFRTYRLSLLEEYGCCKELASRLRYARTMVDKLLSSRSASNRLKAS
Serine/threonine-protein kinase Nek7 (Homo sapiens), sequence (Q8TDX7 whole entry, looked up): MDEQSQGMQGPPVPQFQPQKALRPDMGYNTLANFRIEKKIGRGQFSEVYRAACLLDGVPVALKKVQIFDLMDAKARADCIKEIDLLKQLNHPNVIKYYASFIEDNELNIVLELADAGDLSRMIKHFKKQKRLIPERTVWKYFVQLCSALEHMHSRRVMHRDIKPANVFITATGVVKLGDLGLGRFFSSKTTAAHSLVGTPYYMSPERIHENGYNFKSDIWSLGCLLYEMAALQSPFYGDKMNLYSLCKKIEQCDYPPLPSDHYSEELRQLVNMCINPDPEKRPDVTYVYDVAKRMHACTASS
Vascular endothelial growth factor receptor 3 (Homo sapiens), sequence (P35916 whole entry): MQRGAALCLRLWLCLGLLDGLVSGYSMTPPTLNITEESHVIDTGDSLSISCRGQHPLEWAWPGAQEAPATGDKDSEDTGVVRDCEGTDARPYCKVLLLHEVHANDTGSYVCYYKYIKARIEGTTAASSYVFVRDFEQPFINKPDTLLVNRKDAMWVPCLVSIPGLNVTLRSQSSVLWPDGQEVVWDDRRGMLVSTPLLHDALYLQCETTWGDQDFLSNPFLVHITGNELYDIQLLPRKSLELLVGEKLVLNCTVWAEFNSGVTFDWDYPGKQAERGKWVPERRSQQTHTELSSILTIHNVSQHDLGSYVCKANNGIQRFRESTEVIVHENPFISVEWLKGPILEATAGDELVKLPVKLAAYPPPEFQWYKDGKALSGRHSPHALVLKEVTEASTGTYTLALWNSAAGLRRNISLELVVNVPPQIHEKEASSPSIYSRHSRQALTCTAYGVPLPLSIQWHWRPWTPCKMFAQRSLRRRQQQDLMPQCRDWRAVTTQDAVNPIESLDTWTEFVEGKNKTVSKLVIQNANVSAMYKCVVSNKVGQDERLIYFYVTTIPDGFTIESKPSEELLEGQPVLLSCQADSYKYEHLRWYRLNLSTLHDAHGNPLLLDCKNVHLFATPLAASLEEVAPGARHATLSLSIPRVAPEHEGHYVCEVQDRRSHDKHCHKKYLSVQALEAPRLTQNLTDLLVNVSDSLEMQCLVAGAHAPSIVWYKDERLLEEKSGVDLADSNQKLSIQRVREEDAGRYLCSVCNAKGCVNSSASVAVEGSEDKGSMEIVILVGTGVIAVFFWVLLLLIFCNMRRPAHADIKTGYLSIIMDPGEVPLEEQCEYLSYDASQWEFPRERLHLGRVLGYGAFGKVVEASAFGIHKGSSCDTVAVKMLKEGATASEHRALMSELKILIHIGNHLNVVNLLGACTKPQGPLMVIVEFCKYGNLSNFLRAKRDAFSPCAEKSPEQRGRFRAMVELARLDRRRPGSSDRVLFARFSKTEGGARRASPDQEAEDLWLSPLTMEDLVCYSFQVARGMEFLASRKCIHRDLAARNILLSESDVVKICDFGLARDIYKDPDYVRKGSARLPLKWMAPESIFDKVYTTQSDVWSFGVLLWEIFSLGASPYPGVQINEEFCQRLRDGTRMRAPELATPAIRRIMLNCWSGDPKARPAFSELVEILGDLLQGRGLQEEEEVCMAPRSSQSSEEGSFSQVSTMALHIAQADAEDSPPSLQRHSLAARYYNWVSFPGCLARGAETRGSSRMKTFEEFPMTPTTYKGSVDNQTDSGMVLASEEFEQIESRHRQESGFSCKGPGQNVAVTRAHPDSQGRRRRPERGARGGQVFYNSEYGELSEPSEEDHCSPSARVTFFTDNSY
Macrophage colony-stimulating factor 1 receptor (Homo sapiens), sequence (P07333 whole entry): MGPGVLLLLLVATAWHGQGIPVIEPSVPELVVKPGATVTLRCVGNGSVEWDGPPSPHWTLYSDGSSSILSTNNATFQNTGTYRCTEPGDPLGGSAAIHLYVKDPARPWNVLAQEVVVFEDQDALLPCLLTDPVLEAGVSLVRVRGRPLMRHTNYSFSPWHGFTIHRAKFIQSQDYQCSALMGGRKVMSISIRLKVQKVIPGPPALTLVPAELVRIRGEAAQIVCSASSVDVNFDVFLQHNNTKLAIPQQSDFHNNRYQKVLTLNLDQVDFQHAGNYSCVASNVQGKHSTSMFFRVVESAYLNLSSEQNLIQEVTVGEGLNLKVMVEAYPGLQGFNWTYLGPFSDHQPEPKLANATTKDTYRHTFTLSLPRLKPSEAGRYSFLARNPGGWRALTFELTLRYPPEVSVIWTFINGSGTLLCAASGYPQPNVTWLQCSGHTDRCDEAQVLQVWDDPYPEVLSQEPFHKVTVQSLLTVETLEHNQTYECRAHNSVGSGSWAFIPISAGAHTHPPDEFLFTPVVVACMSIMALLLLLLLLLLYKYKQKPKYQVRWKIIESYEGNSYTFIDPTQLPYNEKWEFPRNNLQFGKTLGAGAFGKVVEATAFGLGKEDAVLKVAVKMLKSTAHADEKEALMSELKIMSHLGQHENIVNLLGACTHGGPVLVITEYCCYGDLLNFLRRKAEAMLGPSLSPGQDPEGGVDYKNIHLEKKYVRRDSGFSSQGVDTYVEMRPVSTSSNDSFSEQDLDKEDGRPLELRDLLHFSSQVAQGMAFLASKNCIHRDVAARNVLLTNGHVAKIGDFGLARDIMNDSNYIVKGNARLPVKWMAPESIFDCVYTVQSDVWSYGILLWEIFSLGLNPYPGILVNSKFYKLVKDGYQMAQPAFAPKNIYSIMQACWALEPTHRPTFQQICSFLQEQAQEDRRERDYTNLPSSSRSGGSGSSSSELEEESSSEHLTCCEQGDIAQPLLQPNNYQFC

SMILES | inhibition [1] | inhibition [2] | inhibition [3] | inhibition [4] | inhibition [5] | inhibition [6] | inhibition [7] | inhibition [8] | inhibition [9] | inhibition [10] | inhibition [11] | inhibition [12] | inhibition [13] | inhibition [14] | inhibition [15] | inhibition [16] | inhibition [17] | inhibition [18] | inhibition [19] | inhibition [20]
COc1ccc(-c2cc3c(N)ncnc3o2)cc1 | -1.16% | 0.22% | 3.78% | -1.56% | -1.7% | -0.18% | -1.06% | -2.18% | -0.87% | 4.69% | 2.28% | -1.11% | -1.15% | 0.22% | 1.63% | 0.51% | 4.44% | 2.06% | 17.9% | 0.82%
COc1cccc(-n2ncc3c(N/N=C/c4ccc(F)cc4)ncnc32)c1 | 8.08% | 2.09% | 4.05% | 3.93% | 2.32% | 2.71% | 3.01% | 1.25% | 3.29% | 1.55% | 6.76% | 1.91% | 4.22% | 7.93% | 12.3% | 7.04% | 6.84% | 6.04% | 5.69% | 8.43%
